Reference: PubChem BioAssay (NCATS)
Records with an inconclusive call do not appear. The source made the active and inactive calls. Calls come from the whole dose curve.

molecular target: Vitamin D3 receptor (Homo sapiens) (UniProt P11473); test: qHTS assay for small molecule agonists of vitamin D receptor signaling (AID 588543); conditions: HEK293T VDR-UAS-bla, beta-lactamase ratio, 16 h; series mostly up to 76.8 µM; activation: at the top concentration
Source text: NIH Chemical Genomics Center [NCGC]
U.S. Environmental Protection Agency [EPA]
National Institutes of Environmental Health Sciences [NIEHS]
National Toxicology Program [NTP]
The Vitamin D receptor (VDR) is a member of nuclear hormone receptor superfamily and it plays a critical role in calcium homeostasis and bone metabolism. It plays a role in inducing cell differentiation, inhibiting cell growth and in thrombogenicity. So, VDR that mediates these effects represents a pharmacological target in prevention and treatment of hyperproliferative malignancies, such as cancer and psoriasis, cardiovascular, immunological, inflammatory and renal diseases etc.
NCGC Assay Protocol Summary
Using a beta-lactamase reporter-gene under control of Vitamin D receptor (VDR) response element, a cell-based assay [GeneBLAzer (VDR -UAS-bla assay developed by Invitrogen] was used to measure VDR ligands signaling. GeneBLAzer VDR -UAS-bla HEK293T cells were used with assay medium containing 2% charcoal-stripped FBS. The assay was performed in clear bottom black Greiner 1536-well plates. 1-alpha,25-Dihydroxy vitaminD3 was used as a positive control in the screen. Library compounds were measured for their ability to stimulate the reporter gene activity. Compounds were screened in a titration series in 1536-well format. The fluorescence intensity (405 nm excitation, 460/530 nm emission) was measured using an EnVision plate reader. Data was normalized relative to 1-alpha,25-Dihydroxy vitaminD3 control (50 nM, 100%) and DMSO only wells (basal, 0%). Concentration-response titration points for each compound were fitted to the Hill equation yielding concentrations of half-maximal stimulation (EC50) and maximal response (efficacy) values.
qHTS protocol for VDR beta-lactamase assay in agonist mode
[Step] [Parameter] [Value] [Description]
1. Reagent; 6 uL; 2000 cells/well
2. Incubation; 37 C for 5 hrs
4. Controls (1-alpha,25-Dihydroxy vitaminD3); 23 nL,
- Final concentrations of 50 nM and 15 nM in two columns
5. Incubation; 37 C for 16 hrs
6. Detection reagent; 1 uL of CCF4-dye
7. Incubation; RT for 2 hrs
8. Detection; Fluorescence; Envision plate reader

Vitamin D3 receptor (Homo sapiens), sequence (P11473 whole entry, looked up): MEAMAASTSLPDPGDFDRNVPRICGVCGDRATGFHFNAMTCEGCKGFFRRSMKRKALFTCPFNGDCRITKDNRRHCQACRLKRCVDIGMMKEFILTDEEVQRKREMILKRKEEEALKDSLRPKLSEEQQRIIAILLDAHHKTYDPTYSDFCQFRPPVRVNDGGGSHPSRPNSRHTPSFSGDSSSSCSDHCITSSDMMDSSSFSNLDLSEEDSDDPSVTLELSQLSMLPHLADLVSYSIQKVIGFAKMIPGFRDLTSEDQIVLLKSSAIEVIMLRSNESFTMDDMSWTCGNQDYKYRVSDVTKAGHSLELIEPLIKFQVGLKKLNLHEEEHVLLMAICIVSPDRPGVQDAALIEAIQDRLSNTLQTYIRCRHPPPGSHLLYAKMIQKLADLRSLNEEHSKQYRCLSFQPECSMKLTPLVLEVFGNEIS

Compound | outcome | activation
O=P(O)(O)CCCl | inactive | –
COc1cc(OC)nc(NC(=O)NS(=O)(=O)c2ncccc2OCC(F)(F)F)n1 | – | -2.87% (inactive)
CCCCCCCCCCCCCCC(Br)C(=O)O (stereo not given) | – | 2.04% (inactive)
C(=NC1CCCCC1)=NC1CCCCC1 | – | -7.55% (inactive)
CCOP(=S)(OCC)SCCl | – | -7.18% (inactive)
CCCCOC(=O)[C@@H](C)Oc1ccc(Oc2ccc(C#N)cc2F)cc1 | – | 4.21% (inactive)
COc1ccc(O)c(C(C)(C)C)c1 | – | 3.77% (inactive)
COc1ccc(/C(=C/C(=O)N2CCOCC2)c2ccc(Cl)cc2)cc1OC | – | -3.27% (inactive)
CCOP(=S)(OCC)SCn1nnc2ccccc2c1=O | – | -4.96% (inactive)
CCOP(=O)(OCC)SCSP(=S)(OCC)OCC | – | -2.71% (inactive)
O=S1OC[C@@H]2[C@H](CO1)[C@@]1(Cl)C(Cl)=C(Cl)[C@]2(Cl)C1(Cl)Cl (stereo not given in full) | inactive | –
CC(C)=CC1C(C(=O)OCc2coc(Cc3ccccc3)c2)C1(C)C (stereo not given) | – | 0.838% (inactive)
CCC[CH2][Sn](=[O])[CH2]CCC | – | 4.08% (inactive)
CC1=C(C(=O)Nc2ccccc2)SCCO1 | – | 5.47% (inactive)
CCOc1nc(C(Cl)(Cl)Cl)ns1 | – | -3.62% (inactive)
Cc1cc(C)nc(NC(=O)NS(=O)(=O)c2ccccc2C(=O)OC2COC2)n1 | – | 7.02% (inactive)
CCOC(=O)C(Cl)Cc1cc(-n2nc(C)n(C(F)F)c2=O)c(F)cc1Cl (stereo not given) | – | -5.28% (inactive)
COP(=S)(OC)Oc1c(Cl)cc(C)cc1Cl | – | -5.73% (inactive)
O=C1C2(Cl)C3(Cl)C4(Cl)C(Cl)(Cl)C5(Cl)C3(Cl)C1(Cl)C5(Cl)C24Cl (stereo not given) | inactive | –
CCCCOCCOC(C)=O | – | 0.0543% (inactive)

Compound | outcome | activation
CC1(C)[C@H](C=C(Cl)Cl)[C@H]1C(=O)O[C@H](C#N)c1ccc(F)c(Oc2ccccc2)c1 | inactive | –
C=C(C)CN(CC)c1c([N+](=O)[O-])cc(C(F)(F)F)cc1[N+](=O)[O-] | – | 0.0437% (inactive)
CCOP(=O)(SC(C)CC)SC(C)CC (stereo not given) | – | 1.44% (inactive)
CNC(=O)O/N=C(\C)SC | – | -3.02% (inactive)
N#CC(Br)(Br)C(N)=O | – | -6.57% (inactive)
CNC(=S)S | – | -0.519% (inactive)
CC(C)COP(=O)(OCC(C)C)OCC(C)C | – | 3.01% (inactive)
Nc1ccccc1C(=O)OCCc1ccccc1 | – | -1.68% (inactive)
[Cd+2].[Cl-].[Cl-] | – | -6.43% (inactive)
CSC(=O)c1c(C(F)F)nc(C(F)(F)F)c(C(=O)SC)c1CC(C)C | – | -3.07% (inactive)
CO/N=C(/C(=O)OC)c1ccccc1COc1ccccc1C | – | -9.85% (inactive)
Nc1c(Cl)c(F)nc(OCC(=O)O)c1Cl | – | -0.998% (inactive)
COc1nc(C)nc(NC(=O)NS(=O)(=O)c2ccccc2Cl)n1 | – | 6.78% (inactive)
c1ccc2c(c1)oc1ccccc12 | – | -0.233% (inactive)
Brc1ccc(Br)cc1 | – | 1.8% (inactive)
O=C(O)C(F)(F)C(F)(F)C(F)(F)C(F)(F)C(F)(F)C(F)(F)C(F)(F)C(F)(F)F | inactive | –
COCC(=O)N(c1c(C)cccc1C)N1CCOC1=O | – | -0.37% (inactive)
CSc1nc(NC(C)C)nc(NC(C)C)n1 | – | 4.09% (inactive)
CCOP(=S)(OCC)Oc1ncn(-c2ccccc2)n1 | – | -0.472% (inactive)
CCOP(=O)(OCC)Oc1ccc([N+](=O)[O-])cc1 | – | 11.5% (inactive)
